The nature of experiment [1]: qHTS assay to identify small molecule agonists of the peroxisome proliferator-activated receptor delta (PPARd) signaling pathway - cell viability counter screen (AID 743211). Further: nearly all actives have a fitted effect of over 55% in size. An outline of the steps: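 HEK293H PPARd-bla, 3000 cells/well; 5 h preincubation 37C/5% CO2; cpd in DMSO, 17 h 37C; B/G FRET substrate 2 h RT; CellTiter-Glo 30 min RT, luminescence.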
Background: Quantitative high-throughput screening tests each substance at several concentrations.

Experiment [2] in a line: qHTS assay to identify small molecule antagonists of the peroxisome proliferator-activated receptor delta (PPARd) signaling pathway - cell viability counter screen (AID 743213). Further: nearly all actives have a fitted effect of over 50% in size. An outline of the steps:
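Agonist-stimulated (L165041, 300 nM final) HEK293H PPARd UAS-bla cells are exposed to compounds for 17 h at 37 C, and ATP-based luminescence (CellTiter-Glo) from the same wells reports cytotoxicity.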

Experiment [3] can be described thus: qHTS assay to identify small molecule agonists of the farnesoid-X-receptor (FXR) signaling pathway - cell viability counter screen (AID 743218). Further: nearly all actives have a fitted effect of over 45% in size. The gist of the method: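 FXR-UAS-bla HEK 293T cells, plated 5 h at 37 C, were exposed to compounds for 16 h at 37 C. CellTiter-Glo was then added to the same wells as the bla readout; luminescence read after 30 min at room temperature.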

A short description of experiment [4]: qHTS assay to identify small molecule antagonists of the farnesoid-X-receptor (FXR) signaling pathway - cell viability counter screen (AID 743221; active means well fitted cell-killing curve with a large enough effect in the repeat runs, not every such curve was filed as active; further: nearly all actives have a fitted effect of over 50% in size). The gist of the method:
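Luminescence from CellTiter-Glo measures cytotoxicity in GeneBLAzer FXR-UAS-bla HEK 293T cells. Cells were exposed to compounds with 50 uM chenodeoxycholic acid (final) for 16 h at 37 C, in wells also used for the reporter readout.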

Experiment [5] is described as follows: qHTS assay to identify small molecule agonists of the vitamin D receptor (VDR) signaling pathway - cell viability counter screen (AID 743224). Further: series mostly up to about 63 µM; nearly all actives have a fitted effect of over 50% in size. The gist of the method:
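VDR-bla cells were preincubated 4 h at 37C/5% CO2, then exposed to compounds for 16 h. After the 2 h room-temperature bla FRET read, CellTiter-Glo was added to the same wells and luminescence read after 30 min.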

Experiment [6] is described as follows: qHTS assay to identify small molecule antagonists of the vitamin D receptor (VDR) signaling pathway - cell viability counter screen (AID 743225). Further: nearly all actives have a fitted effect of over 50% in size. The gist of the method: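 Read-out: CellTiter-Glo luminescence measured 30 min after reagent addition at room temperature. Cells were VDR-bla HEK 293T exposed 16 h at 37C, 5% CO2, to compound with 3 nM final calcitriol agonist.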

Experiment [7] in a line: qHTS assay to identify small molecule agonists of the NFkB signaling pathway (AID 1159509; active means well fitted curve in the direction sought with a large enough effect in the signal ratio in the repeat runs, not every such curve was filed as active; the % refers to the signal ratio; further: series mostly up to about 61 µM). The gist of the method:
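After overnight attachment, reporter cells received test compounds, DMSO or positive controls and were incubated 5 hr at 37 C. FRET substrate was then added for 1.5 hr at room temperature before dual-emission fluorescence reading.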

Experiment [8] can be described thus: qHTS assay to identify small molecule agonists of the NFkB signaling pathway - cell viability counter screen (AID 1159515; calls by dose curve; further: series mostly up to about 61 µM; nearly all actives have a fitted effect of over 55% in size). The gist of the method:
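NFkB-bla ME-180 cells, 2,000/well, were plated overnight at 37 C, 5% CO2, then exposed to compounds in DMSO for 5 hr. After the bla FRET read, CellTiter-Glo was added to the same wells; luminescence was read after 30 min at room temperature.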

Experiment [9] is described as follows: qHTS assay to identify small molecule agonists of the endoplasmic reticulum stress response signaling pathway (AID 1159516; active means well fitted activation curve with a large enough effect in the signal ratio in the repeat runs, not every such curve was filed as active; the % refers to the signal ratio). An outline of the steps:
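CellSensor ESRE-bla HeLa cells, carrying a beta-lactamase reporter driven by the ER stress response element, were plated overnight and exposed to compounds for 5 hr at 37 C. Reporter activity was read as FRET substrate fluorescence after 2 hr at room temperature.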

The nature of experiment [10]: qHTS assay to identify small molecule agonists of the endoplasmic reticulum stress response signaling pathway - cell viability counter screen (AID 1159517; calls by dose curve). The gist of the method:
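Cells, HeLa ESRE-bla; density, 1,500/well; dosing, 5 hr at 37 C, 5% CO2; readout, CellTiter-Glo luminescence after 30 min RT.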

A short description of experiment [11]: qHTS assay to identify small molecule antagonists of the retinoid-related orphan receptor gamma (ROR-gamma) signaling pathway - cell viability counter screen (AID 1159520). Further: nearly all actives have a fitted effect of over 50% in size. The gist of the method: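 Cytotoxicity was read from cellular ATP (CellTiter-Glo luminescence) after 16 hr at 37 C with 1 uM doxycycline induction. The inducer was added 2 hr after compound transfer to Tet-on ROR gamma CHO cells.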

The target of experiment [12] is Nuclear receptor ROR-gamma (Homo sapiens) (UniProt P51449). In words: qHTS assay to identify small molecule antagonists of the retinoid-related orphan receptor gamma (ROR-gamma) signaling pathway (AID 1159521; further: nearly all actives have a fitted effect of over 50% in size; further: potency means the concentration at half of the fitted maximal effect). The gist of the method:
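CHO Tet-on RORγ, RORE-luc reporter. Cpd 2 h pre-incubation, then dox hyclate 1 uM final, 16 h, 37 C/5% CO2. ONE-Glo luminescence; decrease = antagonist.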

A short description of experiment [13]: qHTS assay to identify small molecule agonists of the AP-1 signaling pathway - cell viability counter screen (AID 1159525; calls by dose curve; further: nearly all actives have a fitted effect of over 55% in size). An outline of the steps: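 Luminescent ATP readout (Cell Titer Glo, 30 min RT), normalised to DMSO and tetra n-octyl ammonium bromide controls. Cells were ME-180 AP-1-bla in 0.5% dialyzed FBS Opti-MEM, with a 5 h, 37 °C compound exposure.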

Experiment [14] can be described thus: qHTS assay to identify small molecule agonists of the AP-1 signaling pathway (AID 1159526; calls by dose curve).
The target of experiment [15] is Bile acid receptor (Homo sapiens) (UniProt Q96RI1). The experiment is described as follows: qHTS assay to identify small molecule agonists of the farnesoid-X-receptor (FXR) signaling pathway (AID 743220; active means well fitted activation curve with a large enough effect in the signal ratio in the repeat runs, not every such curve was filed as active; the % refers to the signal ratio). The gist of the method: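 Beta-lactamase reporter under UAS control in GeneBLAzer FXR HEK 293T cells (5000/well) measured with LiveBLAzer FRET substrate after 2 h at room temperature. Compound exposure lasted 16 h at 37C.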

In experiment [16] the target is Vitamin D3 receptor (Homo sapiens) (UniProt P11473). The experiment is described as follows: qHTS assay to identify small molecule agonists of the vitamin D receptor (VDR) signaling pathway (AID 743222; calls by dose curve). The gist of the method: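 VDR-bla cells were plated 4 h at 37C/5% CO2, then exposed to compounds in DMSO for 16 h. After LiveBLAzer B/G FRET substrate addition and 2 h at room temperature, beta-lactamase reporter fluorescence was read.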

Experiment [17] shares this target. The experiment is described as follows: qHTS assay to identify small molecule antagonists of the vitamin D receptor (VDR) signaling pathway (AID 743223; active means well fitted inhibition curve with a large enough effect in the signal ratio in the repeat runs, not every such curve was filed as active; the % refers to the signal ratio). An outline of the steps:
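Antagonist mode uses 1alpha,25-dihydroxyvitamin D3 at 3 nM final as stimulus. VDR-bla cells receive compounds in DMSO, incubate 16 h at 37C, then a beta-lactamase FRET substrate for 2 h at room temperature before fluorescence measurement.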

The target in experiment [18] is Peroxisome proliferator-activated receptor delta (Homo sapiens) (UniProt Q03181). In words: qHTS assay to identify small molecule agonists of the peroxisome proliferator-activated receptor delta (PPARd) signaling pathway (AID 743212; calls by dose curve). The gist of the method:
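HEK293H UAS-bla reporter cells, human PPARd system; compounds delivered in DMSO after 5 h plating, then at 37 C. Beta-lactamase FRET read, 2 h RT substrate step.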

Experiment [19] has the same target. In words: qHTS assay to identify small molecule antagonists of the peroxisome proliferator-activated receptor delta (PPARd) signaling pathway (AID 743215; active means well fitted inhibition curve with a large enough effect in the signal ratio in the repeat runs, not every such curve was filed as active; the % refers to the signal ratio; further: series mostly up to about 62 µM). The gist of the method: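 PPARd UAS-bla HEK293H cells were pre-incubated 5 h at 37 C, then given test compounds in DMSO plus agonist L165041 (300 nM final). After 17 h at 37 C, beta-lactamase FRET substrate was added; fluorescence read after 2 h at room temperature.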

Several values for one entry are separate records, joined by “and”; a condition that tells them apart may be missing. Equal values may be shown once. Records with an inconclusive call do not appear. Activity calls are given as the source filed them. Unless noted, the call rests on the fitted dose curve; in most records, active means well fitted curve in the direction sought with a large enough effect in the repeat runs; inconclusive means weak or mixed curves; inactive means no such curve, though single readings can be large; an effect the other way counts as inactive or inconclusive.

Here are results for 8 compounds from PubChem BioAssay (Tox21).

Sequence of Peroxisome proliferator-activated receptor delta (Homo sapiens) (Q03181 whole entry, looked up): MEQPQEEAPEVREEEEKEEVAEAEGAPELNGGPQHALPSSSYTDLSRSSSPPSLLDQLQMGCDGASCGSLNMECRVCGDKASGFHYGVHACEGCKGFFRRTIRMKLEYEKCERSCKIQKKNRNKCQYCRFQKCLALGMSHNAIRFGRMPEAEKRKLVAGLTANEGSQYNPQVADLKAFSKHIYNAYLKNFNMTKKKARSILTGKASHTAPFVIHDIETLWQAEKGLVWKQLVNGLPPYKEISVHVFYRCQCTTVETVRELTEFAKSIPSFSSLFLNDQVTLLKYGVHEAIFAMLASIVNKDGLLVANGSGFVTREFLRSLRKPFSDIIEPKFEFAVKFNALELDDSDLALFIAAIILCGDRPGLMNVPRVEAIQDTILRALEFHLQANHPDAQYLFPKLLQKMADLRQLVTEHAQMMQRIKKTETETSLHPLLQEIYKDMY
Sequence of Vitamin D3 receptor (Homo sapiens) (P11473 whole entry, looked up): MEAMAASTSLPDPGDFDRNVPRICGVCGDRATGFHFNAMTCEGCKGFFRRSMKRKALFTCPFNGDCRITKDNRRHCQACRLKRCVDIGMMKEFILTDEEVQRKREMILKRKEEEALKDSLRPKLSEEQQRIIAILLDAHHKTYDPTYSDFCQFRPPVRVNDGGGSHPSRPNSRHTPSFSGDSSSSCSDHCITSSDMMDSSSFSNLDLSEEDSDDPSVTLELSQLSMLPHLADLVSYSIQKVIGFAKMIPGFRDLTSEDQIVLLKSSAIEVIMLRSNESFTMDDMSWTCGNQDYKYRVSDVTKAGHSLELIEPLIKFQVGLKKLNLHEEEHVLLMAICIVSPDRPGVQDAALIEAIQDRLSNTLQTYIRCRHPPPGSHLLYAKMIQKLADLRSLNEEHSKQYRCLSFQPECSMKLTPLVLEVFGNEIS
Sequence of Bile acid receptor (Homo sapiens) (Q96RI1 whole entry, looked up): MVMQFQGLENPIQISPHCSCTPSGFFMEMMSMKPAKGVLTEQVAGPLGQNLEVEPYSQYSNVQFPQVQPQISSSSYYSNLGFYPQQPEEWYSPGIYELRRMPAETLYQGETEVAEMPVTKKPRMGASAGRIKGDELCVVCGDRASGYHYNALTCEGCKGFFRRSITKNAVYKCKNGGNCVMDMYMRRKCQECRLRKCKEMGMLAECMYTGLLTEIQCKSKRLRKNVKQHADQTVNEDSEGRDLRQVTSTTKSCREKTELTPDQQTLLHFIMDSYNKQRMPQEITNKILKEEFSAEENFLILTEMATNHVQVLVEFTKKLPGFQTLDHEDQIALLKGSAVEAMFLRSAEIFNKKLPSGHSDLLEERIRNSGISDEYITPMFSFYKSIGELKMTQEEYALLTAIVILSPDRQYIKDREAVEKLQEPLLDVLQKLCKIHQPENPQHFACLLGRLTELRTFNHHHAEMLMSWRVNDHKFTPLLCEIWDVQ

Consider `O=P1(NCCCl)OCCCN1CCCl` (stereo not drawn), for which the Potency entry in experiment [1], in [3], in experiment [4], in [5], in [12] and in experiment [14] was “inactive” throughout. Besides, the result in experiment [2], in experiment [6], in experiment [7], in [8], in [9] and in experiment [10] was inactive. The compound was called inactive in experiment [11] and in experiment [13].

In the case of `c1ccc2c(c1)CCCC2`, the compound was classed as inactive in experiment [2], in [15], in experiment [16], in experiment [17], in [7] and in experiment [8]. Also, the compound was called inactive in experiment [9], in [10], in experiment [11] and in experiment [13]. The Potency entry in experiment [3], in [4], in [5], in experiment [12] and in experiment [14] was “inactive” throughout.

As for `CC(C)(C)C(=O)CCl`, the result in experiment [18], in experiment [2], in experiment [19], in experiment [16], in experiment [17] and in [6] was inactive. Moreover, the call in experiment [7], in experiment [8], in [9], in experiment [10], in experiment [11] and in experiment [13] was inactive. In addition, the Potency result in experiment [3], in [4], in experiment [5], in experiment [12] and in experiment [14] was “inactive” in each case.

With `C[C@]12CC[C@H](O)CC1=CC[C@@H]1[C@@H]2CC[C@]2(C)C(=O)CC[C@@H]12`, the result in experiment [18], in [2], in experiment [6], in experiment [8], in experiment [9] and in [10] was inactive. The call in experiment [11] and in [13] was inactive. Further, the Potency entry in experiment [3], in experiment [4], in experiment [5] and in experiment [14] was “inactive” each time. The Potency in experiment [12] is 24.4 µM (active) and 24.3 µM (active).

As to `COP(=S)(OC)Oc1ccc(SC)c(C)c1`, the compound was classed as inactive in experiment [18], in experiment [2], in experiment [19], in experiment [16], in experiment [17] and in experiment [6]. In addition, the call in experiment [7], in experiment [8], in experiment [9], in experiment [10], in [11] and in experiment [13] was inactive. Besides, the Potency entry in experiment [3], in [4], in experiment [5], in experiment [12] and in experiment [14] was “inactive” each time.

As for `Cc1ccc(O)c(C)c1`, the compound was classed as inactive in experiment [18], in [2], in experiment [19], in experiment [7], in experiment [8] and in experiment [9]. Also, the call in experiment [10], in experiment [11] and in experiment [13] was inactive. Moreover, the Potency result in experiment [3], in [4], in experiment [5], in experiment [12] and in [14] was “inactive” each time.

Consider `NNc1ccccc1`, for which the compound was classed as inactive in experiment [2], in experiment [6], in [7], in [8], in experiment [9] and in experiment [10]. The compound was called inactive in [11] and in experiment [13]. Moreover, the Potency result in [3], in [4], in experiment [5], in experiment [12] and in [14] was “inactive” in each case.

Regarding `Cc1ccc(N=C=O)cc1N=C=O`, the call in experiment [2], in experiment [16], in experiment [17], in experiment [6], in experiment [7] and in experiment [8] was inactive. The compound was called inactive in experiment [9], in experiment [10], in [11] and in experiment [13]. Besides, the Potency result in experiment [3], in experiment [4], in experiment [5], in experiment [12] and in [14] was “inactive” each time.
